Mcl1-Bid inh: Mcl-1/Bid interaction inhibition. AID 1021. Q07820. inhibition, % at 21.7 µM. actives 0.97% (n = 220,000). TR-FRET Mcl-1/Bid-Dy647 peptide binding, 1536-well;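 active = compounds that cut the binding signal by more than half at the single screening dose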;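 also: His-tagged Mcl-1 with europium anti-His antibody binding Bid BH3 peptide; 0% = Mcl-1 plus peptide wells and 100% = peptide-only wells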
Target sequence (Q07820 whole entry, looked up): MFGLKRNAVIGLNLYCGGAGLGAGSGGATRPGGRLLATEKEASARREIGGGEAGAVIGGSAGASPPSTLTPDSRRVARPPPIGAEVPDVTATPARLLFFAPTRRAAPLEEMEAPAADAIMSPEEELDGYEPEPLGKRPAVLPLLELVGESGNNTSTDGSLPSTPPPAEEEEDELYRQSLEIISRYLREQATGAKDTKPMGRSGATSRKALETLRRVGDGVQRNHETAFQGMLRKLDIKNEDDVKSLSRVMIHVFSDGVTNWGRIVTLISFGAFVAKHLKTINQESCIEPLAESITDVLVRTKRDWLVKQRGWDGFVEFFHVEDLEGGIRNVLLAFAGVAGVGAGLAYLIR
MCL1 BIM primary: inhibitors of human MCL1 binding to BIM-BH3 peptide. GST-MCL1 / FITC-Bim-BH3 fluorescence polarization. actives 0.68% (n = 320,000). inhibition, % at 10.9 µM. Q07820;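 active = inhibition above the mean inhibition of all tested compounds plus 3 SD, set per campaign, cut at about 40% in these data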;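 also: 0% = DMSO wells and 100% = unlabeled Bim-BH3 peptide control; higher means more loss of mP so more displacement of Bim peptide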
Bim-Mcl-1: human Bim-Mcl-1 interaction inhibition; Q07820; Bead-based flow cytometry, Bim peptide-Mcl-1 binding; inhibition, % at 10 µM; actives 0.1% (n = 190,000); AID 1009; in the data active = inhibition above about 40%;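 also: 0% = no compound tracer wells and 100% = peptide blocker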
BCLXL inh: Bcl-xL (human) inhibition. Q07817. GST-Bcl-xL / FITC-Bim BH3 peptide fluorescence polarization. inhibition, % at 10.9 µM. actives 0.7% (n = 320,000). AID 2129;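 active = inhibition above the mean of all tested compounds plus 3 SD, cutoff set per campaign, cut at about 30% in these data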;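 also: 0% = DMSO wells and 100% = unlabeled Bim-BH3 peptide competitor; inhibitors lower millipolarization by displacing the labeled peptide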
Target sequence (Q07817 whole entry, looked up): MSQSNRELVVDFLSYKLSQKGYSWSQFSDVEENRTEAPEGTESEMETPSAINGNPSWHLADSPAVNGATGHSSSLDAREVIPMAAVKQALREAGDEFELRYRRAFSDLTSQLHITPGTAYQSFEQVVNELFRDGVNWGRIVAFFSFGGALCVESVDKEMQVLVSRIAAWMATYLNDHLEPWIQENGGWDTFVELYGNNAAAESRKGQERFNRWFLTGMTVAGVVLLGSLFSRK
GLD-1 TGE inh: GLD-1-TGE RNA interaction inhibition (C. elegans); purified GLD-1 + fluorescein TGE RNA, fluorescence polarization; inhibition, % at 5.96 µM; actives 0.44% (n = 320,000); AID 2280;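 active = percent inhibition above a per-plate cutoff, the plate mean of test compounds plus 3 SD, cut at about 30% in these data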;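 also: 0% = DMSO wells with GLD-1 and probe and 100% = wells lacking GLD-1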
Mcl1-Noxa inh: Mcl-1/Noxa interaction inhibition; Q07820; TR-FRET Mcl-1/Noxa peptide binding, 2 h; inhibition, % at 21.7 µM; actives 1.5% (n = 220,000); AID 1022;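 active = compounds that cut the protein-peptide binding signal by more than 50% relative to plate controls in a single-dose test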;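 also: His-tagged Mcl-1 with rhodamine Noxa BH3 peptide and terbium anti-His antibody; 0% = Mcl-1 plus Noxa peptide wells and 100% = peptide-only wells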
GLD-1 TGE cf: GLD-1 TGE RNA interaction inhibition, confirmation; actives 10% (n = 550); GLD-1/FL-TGE RNA fluorescence polarization, biochemical; inhibition, % at 5.96 µM; shares compounds with GLD-1 TGE inh;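 active = average inhibition across triplicates above the hit cutoff set in the primary screen, cut at about 32% in these data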;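 also: 0% = GLD-1 with RNA probe and DMSO and 100% = wells lacking GLD-1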
The depositor's hits bear a star. Shown are actives, neighbours in structure and some others; about 2.3% of the full set was active somewhere.

What do the screens show for `O=C(O)Cn1c(-c2ccccc2)cc2ccccc21`?
MCL1 BIM primary: -1; BCLXL inh: -1; GLD-1 TGE inh: 8

How did CCOC(=O)c1c(-n2c(C)cc(C=O)c2C)sc2c1CCCC2 do in these assays?
Mcl1-Bid inh: -50; MCL1 BIM primary: -1; Bim-Mcl-1: -1; BCLXL inh: -3; GLD-1 TGE inh: 6; Mcl1-Noxa inh: 2

What do the screens show for `CCn1cc(C(=O)Nc2cccc(C(=O)OC)c2)c(=O)c2ccc(C)nc21`?
MCL1 BIM primary: 2; BCLXL inh: -2; GLD-1 TGE inh: -3

Results for CC1CN(C2=Nc3cccc4cccc2c34)CC(C)O1 (centres undefined) ?
Mcl1-Bid inh: 0; MCL1 BIM primary: 35; Bim-Mcl-1: 0; BCLXL inh: 38*; GLD-1 TGE inh: 47*; Mcl1-Noxa inh: -15; GLD-1 TGE cf: 36*

What do the screens show for `Cc1ccc(NC(=O)C2CCCN(S(=O)(=O)c3c(C)noc3C)C2)c(Br)c1` (centres undefined)?
MCL1 BIM primary: -4; BCLXL inh: 1; GLD-1 TGE inh: -9

What do the screens show for `Nc1nnnn1/N=C/c1cc(Cl)cc(Cl)c1OCc1ccc(Cl)cc1Cl`?
Mcl1-Bid inh: -22; MCL1 BIM primary: 11; Bim-Mcl-1: 0; BCLXL inh: 4; GLD-1 TGE inh: -7; Mcl1-Noxa inh: 9

What do the screens show for `Clc1ccccc1/C=N/NC1=Nc2cccc3cccc1c23`?
Mcl1-Bid inh: -6; MCL1 BIM primary: 15; Bim-Mcl-1: -2; BCLXL inh: 23; GLD-1 TGE inh: 48*; Mcl1-Noxa inh: -8; GLD-1 TGE cf: 22

How did COc1ccc(C(=O)CSc2[nH]c(=O)cc(C(F)(F)F)c2C#N)cc1 do in these assays?
Mcl1-Bid inh: 14; MCL1 BIM primary: 10; BCLXL inh: 4; GLD-1 TGE inh: 5; Mcl1-Noxa inh: 13

How did O=C(CC12CC3CC(CC(Br)(C3)C1)C2)Nc1cccc(S(=O)(=O)NC2=NCCC2)c1 do in these assays?
Mcl1-Bid inh: -8; MCL1 BIM primary: 1; Bim-Mcl-1: 17; BCLXL inh: -4; GLD-1 TGE inh: -3; Mcl1-Noxa inh: -6

Results for CCCCN(C(=O)c1ccc([N+](=O)[O-])o1)c1c(N)n(CC(C)C)c(=O)[nH]c1=O ?
MCL1 BIM primary: 39; BCLXL inh: 34*; GLD-1 TGE inh: 37*; GLD-1 TGE cf: 65*

How did CCN(c1cccc(C)c1)S(=O)(=O)c1cc2c3c(c1)CCC(=O)N3CCC2 do in these assays?
MCL1 BIM primary: 2; BCLXL inh: 5; GLD-1 TGE inh: 1

How did O=C(Cn1nc2n(c1=O)-c1ccccc1SC2)N/N=C/c1cccs1 do in these assays?
Mcl1-Bid inh: -33; MCL1 BIM primary: -1; BCLXL inh: 6; GLD-1 TGE inh: 8; Mcl1-Noxa inh: 9

Results for Cc1cc2cc(CNC(=O)c3ccc4c(c3)OCO4)ccc2n1C ?
Mcl1-Bid inh: -15; MCL1 BIM primary: 29; Bim-Mcl-1: 0; BCLXL inh: 33*; GLD-1 TGE inh: 44*; Mcl1-Noxa inh: 30; GLD-1 TGE cf: 6

How did COC(=O)c1ccc(NC(=O)CSc2nnc(-c3ccccc3Br)n2-c2ccccc2)cc1 do in these assays?
MCL1 BIM primary: -5; BCLXL inh: 1; GLD-1 TGE inh: 46*; GLD-1 TGE cf: -5

What do the screens show for `O=C(CN1C(=O)C2CC=C(Cl)CC2C1=O)NCc1ccccc1` (centres undefined)?
Mcl1-Bid inh: -20; MCL1 BIM primary: 42*; Bim-Mcl-1: 1; BCLXL inh: 41*; GLD-1 TGE inh: 42*; Mcl1-Noxa inh: -4; GLD-1 TGE cf: 33*

What do the screens show for `CCN1CCN(Cc2ccc(NC(=O)c3ccc(C)c(NC(=O)c4ccnnc4)c3)cc2C(F)(F)F)CC1`?
Mcl1-Bid inh: -59; MCL1 BIM primary: -7; BCLXL inh: -1; GLD-1 TGE inh: 39*; Mcl1-Noxa inh: 8; GLD-1 TGE cf: 2

How did CCOC(=O)c1cc2c(ccn2C)n1CC(=O)N(Cc1ccccc1)c1ccc(F)cc1 do in these assays?
Mcl1-Bid inh: -75; MCL1 BIM primary: 13; Bim-Mcl-1: -4; BCLXL inh: 9; GLD-1 TGE inh: 37*; Mcl1-Noxa inh: 8; GLD-1 TGE cf: 47*

How did Nc1c(-c2cccc([N+](=O)[O-])c2)nc2ccccn12 do in these assays?
Mcl1-Bid inh: 36; MCL1 BIM primary: 14; Bim-Mcl-1: -3; BCLXL inh: 6; GLD-1 TGE inh: 32*; Mcl1-Noxa inh: 28; GLD-1 TGE cf: 43*

Results for CCOC(=O)C1=C(Cc2ccc(F)cc2)C(=O)c2ccccc2C1=O ?
Mcl1-Bid inh: -4; MCL1 BIM primary: 41*; Bim-Mcl-1: 0; BCLXL inh: 35*; GLD-1 TGE inh: 66*; Mcl1-Noxa inh: 46; GLD-1 TGE cf: 2

Results for COC(=O)c1c(C(=O)OC)c2cccc3cc(-c4ccccc4)c4ccc1c4n32 ?
Mcl1-Bid inh: -37; MCL1 BIM primary: 33; Bim-Mcl-1: 8; BCLXL inh: 25; GLD-1 TGE inh: 31*; Mcl1-Noxa inh: 50; GLD-1 TGE cf: 15

Results for CC(/C=C/c1ccc(N(C)C)cc1)=N\N=C1\NC(=O)CC(C(=O)Nc2ccccc2)S1 (centres undefined) ?
Mcl1-Bid inh: -50; MCL1 BIM primary: -18; Bim-Mcl-1: 0; BCLXL inh: -9; GLD-1 TGE inh: 33*; Mcl1-Noxa inh: -26; GLD-1 TGE cf: -83

Results for COc1ccc(S(=O)(=O)C(C#N)c2nc3ccccc3nc2N2CCC(C)CC2)cc1 (centres undefined) ?
MCL1 BIM primary: 47*; BCLXL inh: 49*; GLD-1 TGE inh: 42*; GLD-1 TGE cf: 5

Results for Cc1cccc(C)c1NC(=O)CNC(=O)c1c(C)nn(-c2ccccc2)c1Cl ?
MCL1 BIM primary: -4; BCLXL inh: -2; GLD-1 TGE inh: -3

Results for COc1ccc(N=C2NC(=O)/C(=C/c3ccco3)S2)cc1 ?
Mcl1-Bid inh: -37; MCL1 BIM primary: 4; BCLXL inh: 1; GLD-1 TGE inh: -8; Mcl1-Noxa inh: -4

Results for Nn1c(SCC(=O)NC2CCS(=O)(=O)C2)nc2scc(-c3ccccc3)c2c1=O (centres undefined) ?
MCL1 BIM primary: 3; BCLXL inh: 4; GLD-1 TGE inh: 5

How did CC(=O)Nc1sc(C)c(C)c1C(=O)OCC(=O)N(C)c1c(N)n(Cc2ccccc2)c(=O)[nH]c1=O do in these assays?
MCL1 BIM primary: 2; BCLXL inh: 6; GLD-1 TGE inh: -4

Results for COc1ccc(C(=O)CCNc2ccc3c(c2)OCCO3)cc1 ?
Mcl1-Bid inh: -12; MCL1 BIM primary: 3; Bim-Mcl-1: 3; BCLXL inh: 7; GLD-1 TGE inh: 2; Mcl1-Noxa inh: 23

Screening results deposited in PubChem by several laboratories.
